For 16 molecules, AC50 and outcome results are on record in PubChem BioAssay (EPA / NIEHS).

What is called AC50 is the concentration at which the activity in the assay is half-maximal.

Test [1] in a line: ACEA_AR_agonist_AUC_viability: ACEA Biosciences xCELLigence Real-Time Cell Analysis on Androgen Receptor Agonism for Viability (AID 2283775).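 As to AC50: viability read 80 hours after compound addition.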 The method in brief:
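Viability endpoint from xCELLigence impedance in 22Rv1 prostate cells at 80 h. Eight-point series, 100 uM maximum final.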

Test [2] is described as follows: ACEA_AR_antagonist_AUC_viability: ACEA Biosciences xCELLigence Real-Time Cell Analysis on Androgen Receptor Antagonism for Viability (AID 2283776).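 Also: 22Rv1 human prostate cancer cells growing on impedance electrode plates; hits lower the growth signal relative to DMSO meaning cytotoxicity.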 The method in brief:
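Impedance read-out (RT-CES): area under growth curve at 80 h post-dose, loss of signal scored vs DMSO baseline. 22Rv1 cells; 8-pt 1:4 series, top 100 uM final, ≤0.5% DMSO; biological duplicate.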

Test [3] can be described thus: ACEA_ER_AUC_viability: ACEA Biosciences xCELLigence Real-Time Cell Analysis on Estrogen Receptor Agonism for Viability (AID 2283782).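 Also: hit means loss of impedance signal meaning reduced cell growth or viability.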 The method in brief: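 Continuous-exposure impedance cell analysis uses T-47D cells in charcoal-stripped serum, eight 1:4 dilutions topping at 100 uM final, biological duplicate. Area under the growth curve at 80 h is fitted against DMSO baseline.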

Test [4] can be described thus: STM_H9_NormalizedViability: Cytotoxicity Assessment at 120 hours in the Stemina devTOX quickPredict H9 human embryonic stem cell (hESC)-based Assay (AID 2283784). The method in brief:
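CellTiter-Fluor RFU, background-subtracted, expressed relative to 0.1% DMSO neutral control by plate. Pluripotent H9 cells; treatment with daily re-dosing. Plates carried 1uM methotrexate (positive) and 5 nM methotrexate (negative) references.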

The target of a further test is AR (gene 367) (UniProt P10275). Briefly: ACEA_AR_antagonist_80hr: ACEA Biosciences xCELLigence Real-Time Cell Analysis on Androgen Receptor Antagonism for Proliferation (AID 2283787).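 Also: 22Rv1 human prostate cancer cells with growth followed by electrical impedance; hits lower the impedance growth signal relative to DMSO.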 The method in brief: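 Using 22Rv1 cells held in assay medium, we dosed compounds (100 uM maximum final, 1:4 serial, eight points, 0.5% DMSO at top) and recorded cell-electrode impedance; the 80 hr timepoint was analyzed against DMSO.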

In test [5] the test system is frog Estrogen Receptor (ESR1), gene 398734. Briefly: ATG_frER1_XSP1: Attagene TRANS-FACTORIAL Multi-Species (XSP1) HepG2 Assay for frog Estrogen Receptor (ESR1) (AID 2283777). The method in brief: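 After transient transfection and 24 h compound treatment, total RNA from HepG2 cells was reverse-transcribed, amplified, FAM-labeled and resolved by capillary electrophoresis. Signal increases were fitted against DMSO controls.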

Test [6] concerns zebrafish Estrogen Receptor (ESR2A), gene 317734. Put plainly: ATG_zfER2a_XSP1: Attagene TRANS-FACTORIAL Multi-Species (XSP1) HepG2 Assay for zebrafish Estrogen Receptor (ESR2A) (AID 2283778). The method in brief: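 Gain-of-signal reporter transcription readout from GAL4-UAS units in transiently transfected HepG2 cells, 24 h exposure, 3 nM 6-alpha-fluorotestosterone co-present. Detection by RT-PCR with capillary electrophoresis fluorescence.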

The target in test [7] is chicken Estrogen Receptor (ESR1), ESR1 (gene 396099) (UniProt P06212). Put plainly: ATG_chERa_XSP1: Attagene TRANS-FACTORIAL Multi-Species (XSP1) HepG2 Assay for chicken Estrogen Receptor (ESR1) (AID 2283779). The method in brief: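 Gain-of-signal reporter transcription, relative to DMSO, was scored in transiently transfected HepG2 cells after a 24 h dose. Fluorescence intensity of amplified, digested reporter cDNA fragments served as the endpoint.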

Test [8] deals with Estrogen receptor (Homo sapiens) (UniProt P03372). Put plainly: ATG_hERa_XSP1: Attagene TRANS-FACTORIAL Multi-Species (XSP1) HepG2 Assay for human Estrogen Receptor (ESR1) (AID 2283780). The method in brief: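 Reporter transcripts from multiplexed GAL4-UAS units driven by NR-Gal4 chimeras in transiently transfected HepG2 were measured by RT-PCR with capillary electrophoresis 24 h post-dose, with 3 nM 6-alpha-fluorotestosterone present; gain-of-signal relative to DMSO.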

Test [9] deals with turtle Estrogen Receptor (ESR1), gene 101933533. Briefly: ATG_trERa_XSP1: Attagene TRANS-FACTORIAL Multi-Species (XSP1) HepG2 Assay for turtle Estrogen Receptor (ESR1) (AID 2283781). The method in brief: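 Cell-based chimeric NR-Gal4 transactivation; HepG2; 24 h dosing; mRNA reporter detected by RT-PCR and capillary electrophoresis fluorescence.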
The subject of test [10] is turtle Androgen Receptor (AR), gene 101947425. Put plainly: ATG_trAR_XSP1: Attagene TRANS-FACTORIAL Multi-Species (XSP1) HepG2 Assay for turtle Androgen Receptor (AR) (AID 2283786). The method in brief:
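Partial androgen stimulation is provided by 3 nM 6-alpha-fluorotestosterone in a multi-species trans-factorial panel expressing a turtle AR–GAL4 fusion in HepG2. After 24 h, reporter mRNA is measured by RT-PCR and capillary electrophoresis and fitted upward against DMSO.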

For test [11], the target named is GAL4 Transcription Factor (Internal Marker), GAL4 (gene 855828) (UniProt P04386). Put plainly: ATG_GAL4_XSP1: Attagene TRANS-FACTORIAL Multi-Species (XSP1) HepG2 Assay for GAL4 Transcription Factor (Internal Marker) (AID 2283789). The method in brief:
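This background-control endpoint measures GAL4-driven reporter mRNA via RT-PCR and capillary electrophoresis of labelled fragments. Transiently transfected HepG2 cells were treated 24 h, with 3 nM 6-alpha-fluorotestosterone included, and gain-of-signal was fitted against DMSO.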

Test [12] can be described thus: ATG_M_19_XSP1: Attagene TRANS-FACTORIAL Multi-Species (XSP1) HepG2 Assay for M19 Transcription Factor (Internal Marker) (AID 2283798). The method in brief:
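Readout is reporter mRNA induction quantified via RT-PCR, 6-FAM labeling, HpaI digestion and capillary electrophoresis, fitted in the positive direction versus DMSO baseline. Transfected HepG2 cells exposed 24 h, medium including 3 nM 6-alpha-fluorotestosterone.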

The test system of test [13] is zebrafish Peroxisome Proliferator-activated Receptor gamma (PPARg), gene 557037. Briefly: ATG_zfPPARg_XSP1: Attagene TRANS-FACTORIAL Multi-Species (XSP1) HepG2 Assay for zebrafish Peroxisome Proliferator-activated Receptor gamma (PPARg) (AID 2283801). The method in brief: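 Trans-activation readout of chimeric zebrafish PPARg–GAL4 in transiently transfected human HepG2 cells, 24 h chemical exposure (medium includes 3 nM 6-alpha-fluorotestosterone). Reporter transcripts measured by RT-PCR and capillary electrophoresis, fitted as gain over DMSO.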

Records with an inconclusive call do not appear. Active and inactive are the calls of the source. The calls were made as follows: active = hit-call score of the fitted dose curve at least 0.9, where 1 is the maximum; inconclusive = response in the unintended direction; inactive = score below 0.9.

Sequence of AR (gene 367) (P10275 whole entry, looked up): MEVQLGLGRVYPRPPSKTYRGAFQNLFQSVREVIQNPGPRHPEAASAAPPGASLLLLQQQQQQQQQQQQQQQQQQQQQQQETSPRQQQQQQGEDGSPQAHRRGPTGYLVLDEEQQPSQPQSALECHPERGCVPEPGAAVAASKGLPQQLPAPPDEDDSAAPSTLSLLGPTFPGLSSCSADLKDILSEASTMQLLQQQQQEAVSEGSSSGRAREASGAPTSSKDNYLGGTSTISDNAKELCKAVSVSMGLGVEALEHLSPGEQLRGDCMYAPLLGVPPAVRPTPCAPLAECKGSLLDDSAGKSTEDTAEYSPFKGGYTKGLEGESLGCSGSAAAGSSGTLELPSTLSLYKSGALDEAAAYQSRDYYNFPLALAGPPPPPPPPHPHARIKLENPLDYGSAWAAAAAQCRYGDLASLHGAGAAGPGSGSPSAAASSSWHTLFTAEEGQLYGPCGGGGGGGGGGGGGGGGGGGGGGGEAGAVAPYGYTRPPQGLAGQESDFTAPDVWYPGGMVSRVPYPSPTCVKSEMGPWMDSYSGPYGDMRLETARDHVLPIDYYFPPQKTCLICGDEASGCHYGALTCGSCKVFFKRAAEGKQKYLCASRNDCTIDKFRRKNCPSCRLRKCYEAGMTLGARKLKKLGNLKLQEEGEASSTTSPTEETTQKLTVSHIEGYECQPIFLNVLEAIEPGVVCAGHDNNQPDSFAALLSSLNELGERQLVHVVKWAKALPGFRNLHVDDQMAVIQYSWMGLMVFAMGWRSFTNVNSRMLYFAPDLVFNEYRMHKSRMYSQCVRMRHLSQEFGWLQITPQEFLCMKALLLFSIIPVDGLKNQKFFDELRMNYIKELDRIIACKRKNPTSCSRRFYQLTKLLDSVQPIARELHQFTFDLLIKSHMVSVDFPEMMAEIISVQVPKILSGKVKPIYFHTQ
Sequence of Estrogen receptor (Homo sapiens) (P03372 whole entry, looked up, the tested form may be a part): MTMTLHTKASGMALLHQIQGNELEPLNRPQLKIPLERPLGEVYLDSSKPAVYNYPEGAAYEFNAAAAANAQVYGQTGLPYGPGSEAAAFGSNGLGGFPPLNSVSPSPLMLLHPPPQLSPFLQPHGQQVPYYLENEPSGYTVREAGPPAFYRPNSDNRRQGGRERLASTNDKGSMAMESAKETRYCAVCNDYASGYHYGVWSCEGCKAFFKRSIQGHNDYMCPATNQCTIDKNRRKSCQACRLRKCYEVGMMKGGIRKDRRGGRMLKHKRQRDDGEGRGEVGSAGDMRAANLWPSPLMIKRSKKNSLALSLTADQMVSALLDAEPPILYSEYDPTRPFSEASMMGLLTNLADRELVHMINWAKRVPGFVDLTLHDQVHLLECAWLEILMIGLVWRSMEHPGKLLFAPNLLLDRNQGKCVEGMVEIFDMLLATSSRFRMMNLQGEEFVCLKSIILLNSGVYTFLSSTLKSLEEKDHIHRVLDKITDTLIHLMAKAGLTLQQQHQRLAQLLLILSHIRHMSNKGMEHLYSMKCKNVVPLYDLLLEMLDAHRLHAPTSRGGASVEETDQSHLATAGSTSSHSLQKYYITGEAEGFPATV
Sequence of GAL4 Transcription Factor (Internal Marker), GAL4 (gene 855828) (P04386 whole entry, looked up, the tested form may be a part): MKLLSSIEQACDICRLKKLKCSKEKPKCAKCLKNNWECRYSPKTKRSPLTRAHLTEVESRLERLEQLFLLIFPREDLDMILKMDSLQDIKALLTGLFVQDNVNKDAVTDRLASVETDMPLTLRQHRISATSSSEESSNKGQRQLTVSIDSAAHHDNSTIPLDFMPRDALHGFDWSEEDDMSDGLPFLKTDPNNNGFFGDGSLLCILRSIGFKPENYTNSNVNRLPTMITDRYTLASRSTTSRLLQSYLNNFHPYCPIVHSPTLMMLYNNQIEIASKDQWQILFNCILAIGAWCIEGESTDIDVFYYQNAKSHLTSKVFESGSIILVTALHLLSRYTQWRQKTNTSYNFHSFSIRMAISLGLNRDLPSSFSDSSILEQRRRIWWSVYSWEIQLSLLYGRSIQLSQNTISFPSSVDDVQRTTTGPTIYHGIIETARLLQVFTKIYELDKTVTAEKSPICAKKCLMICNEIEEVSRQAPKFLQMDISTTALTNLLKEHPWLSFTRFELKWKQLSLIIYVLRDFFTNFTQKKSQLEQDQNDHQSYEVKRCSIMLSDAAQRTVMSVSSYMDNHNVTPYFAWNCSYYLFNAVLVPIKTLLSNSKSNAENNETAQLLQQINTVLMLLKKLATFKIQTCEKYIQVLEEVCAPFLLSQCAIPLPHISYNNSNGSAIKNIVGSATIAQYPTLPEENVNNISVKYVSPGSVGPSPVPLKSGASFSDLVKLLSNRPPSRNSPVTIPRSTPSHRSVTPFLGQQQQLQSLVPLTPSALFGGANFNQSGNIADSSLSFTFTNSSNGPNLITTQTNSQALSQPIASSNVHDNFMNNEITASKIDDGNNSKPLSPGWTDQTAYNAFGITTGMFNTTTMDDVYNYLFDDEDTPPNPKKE
Sequence of chicken Estrogen Receptor (ESR1), ESR1 (gene 396099) (P06212 whole entry, looked up, the tested form may be a part): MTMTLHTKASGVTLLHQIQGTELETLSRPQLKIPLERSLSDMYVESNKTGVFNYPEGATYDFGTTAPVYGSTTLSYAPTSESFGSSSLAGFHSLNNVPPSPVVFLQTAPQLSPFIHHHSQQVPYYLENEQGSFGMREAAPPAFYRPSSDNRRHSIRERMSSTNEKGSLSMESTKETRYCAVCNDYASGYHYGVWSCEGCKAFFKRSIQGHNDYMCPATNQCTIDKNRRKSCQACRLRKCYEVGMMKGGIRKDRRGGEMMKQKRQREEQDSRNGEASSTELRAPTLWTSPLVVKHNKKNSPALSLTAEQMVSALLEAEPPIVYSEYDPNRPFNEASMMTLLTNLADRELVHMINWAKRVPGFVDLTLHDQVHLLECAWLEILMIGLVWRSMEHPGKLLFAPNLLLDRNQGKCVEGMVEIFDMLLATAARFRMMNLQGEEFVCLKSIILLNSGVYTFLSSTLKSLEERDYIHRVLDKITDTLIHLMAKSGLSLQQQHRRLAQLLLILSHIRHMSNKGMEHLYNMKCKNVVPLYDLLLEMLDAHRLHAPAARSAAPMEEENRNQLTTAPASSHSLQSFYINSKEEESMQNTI

Take `O=C(Nc1ccc([N+](=O)[O-])cc1Cl)c1cc(Cl)ccc1O`: the AC50 in test [1] was 0.723 µM (active); in test [2] it was 0.821 µM (active); in test [3], 2.89 µM (active).

Take `Cc1nn(C)c(Oc2ccccc2)c1C=NOCc1ccc(C(=O)OC(C)(C)C)cc1`: the concentration at half-maximal activity (AC50) was 13 µM (active) in [1], 13.8 µM (active) in test [2], 0.0346 µM (active) in test [4] and 12.7 µM (active) in the test with AR (gene 367). The molecule was classed as inactive in test [3].

In the case of `COC(=O)c1ccc(I)cc1S(=O)(=O)NC(=O)Nc1nc(C)nc(OC)n1`, the molecule was called inactive in test [1], in test [2], in test [3] and in [4].

As to `O=C(O)C1(C(=O)Nc2ccc(Cl)cc2Cl)CC1`, the figures for the AC50 (in [1]; in [2]; with AR (gene 367)) were 50 µM (active), 50 µM (active) and 65.1 µM (active), respectively. Moreover, the call in [3] and in [4] was inactive.

For the molecule `CC1(C)C(C=C(Cl)Cl)C1C(=O)OCc1cccc(Oc2ccccc2)c1` (stereo unspecified), the AC50 in test [1] is 30.8 µM (active); in test [2], 34.2 µM (active); with AR (gene 367), 33 µM (active). The result in test [5], in test [6], in test [7], in test [8], in test [9] and in test [10] was inactive. In addition, the outcome in [11], in [12] and in test [13] was inactive.

`CCCOC(=O)NCCCN(C)C`: the call in test [1] and in [2] was inactive.

Take `CCOC(=O)C(C)Oc1ccc(Oc2nc3ccc(Cl)cc3o2)cc1` (stereo unspecified): the molecule was classed as inactive in test [1]. Further, the results for the concentration at half-maximal activity (AC50) (in test [2]; in the test with AR (gene 367)) were 36.4 µM (active) and 42.6 µM (active), respectively.

On to `CSC(=O)c1cccc2nnsc12`, for which the molecule was classed as inactive (in test [2]; in test [3]; in test [4]; with AR (gene 367)).

As for `COC(=O)c1ccccc1C(=O)O`, the outcome in test [1], in [2] and in test [4] was inactive.

Regarding `CCCCOCCOCCOCc1cc2c(cc1CCC)OCO2`, the AC50 in [1] was 65 µM (active); in test [2], 50 µM (active); with AR (gene 367), 76.3 µM (active). Moreover, the molecule was classed as inactive in [3].

`C#CCOC(=O)[C@@H](C)Oc1ccc(Oc2ncc(Cl)cc2F)cc1`: the AC50 was 18.2 µM (active) in test [1], 23.1 µM (active) in test [2] and 76 µM (active) in test [4].

For `CCCCOC(=O)C(C)Oc1ccc(Oc2ccc(C(F)(F)F)cn2)cc1` (stereo unspecified), the figures for the half-maximal activity concentration (AC50) in test [1] and in test [2] were 43.1 µM (active) and 50 µM (active), respectively. In addition, the result in [4] was inactive.

For the molecule `S=C([S-])NCCNC(=S)[S-].[Mn+2]`, the outcome in test [4] was inactive.

Turning to `CC(C)(C)[C@@H](O)[C@@H](Cc1ccc(Cl)cc1)n1cncn1`, the molecule was classed as inactive in [1] and in [4]. Further, in test [2], the AC50 was 24.1 µM (active).

On to `c1ccc2[nH]c(-c3cscn3)nc2c1`, for which the half-maximal activity concentration (AC50) in test [1] is 39.2 µM (active); in test [2] it was 34.5 µM (active); with AR (gene 367), 50 µM (active). For the same molecule, the molecule was called inactive in test [3].

For the molecule `C[C@]12C[C@H](O)[C@H]3[C@@H](CCC4=CC(=O)CC[C@@]43C)[C@@H]1CC[C@@H]2C(=O)CO`, the call in test [2] was inactive. Further, in test [4], the half-maximal activity concentration (AC50) was 80 µM (active).
